The record followed here is PubChem BioAssay.

Structures are written as SMILES. Active and inactive are the calls of the source. Unless noted, how the calls were made is not given here.

Assay [1] in a line: compounds binding Alexa647 anti-His antibody – biochemical, small-molecule microarray, 635 nm fluorescence, artefact control for SMM control protein annotation, primary screen (AID 1128).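 Further: score merges feature fluorescence with signal-to-noise for each printed compound spot.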 The note with it: higher = more signal.
The test system of assay [2] is Human papillomavirus type 1a E7 protein (residues 1-88). Nature of the assay: HPV1a E7 small-molecule binders, primary screen, biochemical, small-molecule microarray, residues 1-88, 635 nm (AID 1129). Particulars: small-molecule microarray binding, fluorescence 635 nm; higher = more signal.
Assay [3] deals with Focal adhesion kinase 1 (Homo sapiens) (UniProt Q05397). Nature of the assay: PTK2 protein binding on printed compound slides – biochemical, small-molecule microarray, 635/667 nm fluorescence, BSA, DTT, primary screen (AID 1130).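 Further: composite of spot emission at 667 nm and signal to noise over triplicate slides.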 Particulars: 635 nm fluorescence, higher = more signal.
For assay [4], the system named is Fibrinogen (Alexa647-labelled). Nature of the assay: Alexa647-fibrinogen binding to printed small molecules – biochemical, small-molecule microarray, 635/667 nm fluorescence, artefact control for SMM control-protein annotation, profiling panel (AID 1131).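 Further: z-score merges 667 nm fluorescence with per-spot signal-to-noise over triplicate slides.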 The note with it: fibrinogen-A647 binding fluorescence, higher = more signal.
For assay [5], the target named is Follistatin (Homo sapiens) (UniProt P19883). The assay is described as follows: FST protein binding to printed compounds – biochemical, small-molecule microarray, 635/667 nm fluorescence, primary screen (AID 1132). Particulars: 635 nm fluorescence, higher = more signal.
The target of assay [6] is Fibroblast growth factor 2 (Homo sapiens) (UniProt P09038). The assay is described as follows: basic fibroblast growth factor binding to printed compounds – biochemical, small-molecule microarray, 635/667 nm fluorescence, primary screen (AID 1133). The note with it: FGF2, fluorescence 635/667, higher = more signal.
A short description of assay [7]: JC-1 mitochondrial potential readout, lung cancer cells – cell-based, A549, JC-1 fluorescence, basal, 24 h, 100 nL, profiling panel (AID 1138).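 Further: A549 lung adenocarcinoma cells under basal conditions with no added stimulus; test concentration not given here.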 The note with it: higher = more signal.
In assay [8] the test system is Lefty1. Nature of the assay: Lefty1 protein binding to printed compounds – biochemical, small-molecule microarray, 635/667 nm fluorescence, primary screen (AID 1139). Particulars: fluorescence 635/667, higher = more signal.
In assay [9] the test system is wheat germ agglutinin (Triticum aestivum), Alexa647-labelled. The assay is described as follows: Alexa647-WGA lectin binding to printed small molecules – biochemical, small-molecule microarray, 635/667 nm fluorescence, artefact control for SMM control-protein annotation, profiling panel (AID 1140).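 Further: score merges 667 nm feature emission with signal to noise over triplicate slides.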 The note with it: WGA-A647 binding, 635 nm fluorescence, higher = more signal.

The target in assay [10] is Luciferin 4-monooxygenase (Photinus pyralis) (UniProt P08659). Nature of the assay: inhibition of purified Photinus pyralis luciferase – biochemical, luminescence, purified enzyme, 2006 set, primary screen (AID 1141).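 Further: cell-free assay with purified firefly luciferase at 100 ng per well in PBS; test concentration not given here.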 The note with it: purified firefly luciferase, SteadyGlo luminescence, 30 min; higher = more signal, called active from +8 up or from −8 down.
Assay [11] deals with Wnt5a (protein binding on small-molecule microarray). Nature of the assay: small molecules binding Wnt5a protein – biophysical, small-molecule microarray, 635/667 nm fluorescence, primary screen (AID 1142).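 Further: fluorescence read at 667 nm with signal to noise per printed feature.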 Particulars: 635 nm fluorescence, higher = more signal.
Assay [12] can be described thus: ATP-based viability of Huh7 replicon cells – cell-based, CellTiter-Glo luminescence, basal, 48 h, cytotoxicity control for HCV replication inhibitor project, primary screen (AID 1143).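 Further: Huh7 hepatoma cells carrying a hepatitis C replication reporter with no stimulus; test concentration not given here.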 Particulars: higher = more signal, called active from +8 up or from −8 down. In general terms: In antiviral work, replicon cells carry a viral genome segment that copies itself.
A short description of assay [13]: Pseudomonas biofilm growth suppression – PAO1 strain, BacTiter-Glo luminescence, LB-PBS, primary screen (AID 1144). The note with it: P. aeruginosa PAO1 biofilm, 12 h, higher = more signal.
Assay [14] in a line: basal CRE-LacZ reporter activity in PC12 – cell-based, unstimulated, primary screen (AID 1145). The note with it: no forskolin, luminescence, 4.5 h, higher = more signal, called active from +8 up or from −8 down.
Assay [15] can be described thus: forskolin-driven CRE-LacZ activity in PC12 – cell-based, CRE-LacZ reporter, forskolin-stimulated, primary screen (AID 1146).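 Further: PC12 cells with 6xCRE LacZ reporter stimulated by forskolin 10 µM; beta-galactosidase reporter signal reflecting CREB driven transcription.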 Particulars: luminescence, 4.5 h, higher = more signal, called active from +8 up or from −8 down.
Assay [16] concerns the target Streptavidin (Streptomyces avidinii) (UniProt P22629). The assay is described as follows: compounds binding control protein streptavidin – biophysical, small-molecule microarray, 635/667 nm fluorescence, artefact control for SMM compound annotation, primary screen (AID 1147).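 Further: signal reflects streptavidin binding to arrayed compounds as a control protein.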 Particulars: higher = more signal.
Assay [17] in a line: probe aInhba binding on compound microarray – biochemical, small-molecule microarray, 635/667 nm fluorescence, primary screen (AID 1148).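 Further: score merges 667nm spot fluorescence with signal-to-noise for antibody binding to printed compounds.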 The note with it: higher = more signal.
Assay [18] has as its target Torsin-1A (Homo sapiens) (UniProt O14656). The assay is described as follows: TOR1A wild-type binding on microarray – cell lysate, small-molecule microarray, lysate, 635/667 nm, primary screen (AID 1149). The note with it: COS7 hTOR1A-WT lysate, 635 nm fluorescence, higher = more signal.
For assay [19] the target is unchanged. Nature of the assay: torsin A mutant lysate binding on microarrays – cell lysate, small-molecule microarray, COS7 lysate, 635/667 nm fluorescence, primary screen (AID 1150).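 Further: score pools 667 nm emission and signal to noise measuring lysate protein binding.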 The note with it: COS7 hTOR1A mutant lysate, 635 nm fluorescence, higher = more signal.
In assay [20] the test system is Sonic hedgehog protein (Shh). The assay is described as follows: Sonic hedgehog microarray binding compounds – biochemical, small-molecule microarray, 635/667 nm fluorescence, primary screen (AID 1151).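 Further: Shh protein binding to compounds spotted on small-molecule microarray slides; score combines spot fluorescence intensity with signal-to-noise across triplicate slides.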 Particulars: 635 nm fluorescence, higher = more signal.

Sequence of Focal adhesion kinase 1 (Homo sapiens) (Q05397 whole entry, looked up): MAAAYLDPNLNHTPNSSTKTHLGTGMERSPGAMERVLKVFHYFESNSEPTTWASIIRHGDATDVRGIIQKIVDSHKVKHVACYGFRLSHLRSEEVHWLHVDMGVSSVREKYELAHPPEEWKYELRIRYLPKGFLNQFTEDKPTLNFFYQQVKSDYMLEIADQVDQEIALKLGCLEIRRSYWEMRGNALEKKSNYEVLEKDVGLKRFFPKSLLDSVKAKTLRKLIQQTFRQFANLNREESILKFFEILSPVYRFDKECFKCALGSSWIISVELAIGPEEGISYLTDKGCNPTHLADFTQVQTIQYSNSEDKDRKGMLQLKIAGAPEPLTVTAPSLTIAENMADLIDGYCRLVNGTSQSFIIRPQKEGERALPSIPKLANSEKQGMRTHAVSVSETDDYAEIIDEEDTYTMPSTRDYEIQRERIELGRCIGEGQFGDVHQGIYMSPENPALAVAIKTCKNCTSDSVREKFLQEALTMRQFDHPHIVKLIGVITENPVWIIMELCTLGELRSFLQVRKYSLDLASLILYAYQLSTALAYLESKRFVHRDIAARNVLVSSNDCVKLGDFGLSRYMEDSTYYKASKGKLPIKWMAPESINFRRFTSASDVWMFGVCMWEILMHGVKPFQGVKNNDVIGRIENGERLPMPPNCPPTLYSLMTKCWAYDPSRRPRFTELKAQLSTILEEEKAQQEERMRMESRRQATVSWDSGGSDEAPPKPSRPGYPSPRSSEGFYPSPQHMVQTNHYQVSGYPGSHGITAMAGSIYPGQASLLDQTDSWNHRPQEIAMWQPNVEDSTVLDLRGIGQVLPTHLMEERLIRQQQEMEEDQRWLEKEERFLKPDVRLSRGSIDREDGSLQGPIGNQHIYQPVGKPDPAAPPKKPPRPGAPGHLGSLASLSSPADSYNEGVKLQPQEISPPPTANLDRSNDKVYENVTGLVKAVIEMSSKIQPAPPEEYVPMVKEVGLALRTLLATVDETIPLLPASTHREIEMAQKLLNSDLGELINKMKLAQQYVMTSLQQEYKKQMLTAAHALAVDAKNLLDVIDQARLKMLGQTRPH
Sequence of Torsin-1A (Homo sapiens) (O14656 whole entry, looked up): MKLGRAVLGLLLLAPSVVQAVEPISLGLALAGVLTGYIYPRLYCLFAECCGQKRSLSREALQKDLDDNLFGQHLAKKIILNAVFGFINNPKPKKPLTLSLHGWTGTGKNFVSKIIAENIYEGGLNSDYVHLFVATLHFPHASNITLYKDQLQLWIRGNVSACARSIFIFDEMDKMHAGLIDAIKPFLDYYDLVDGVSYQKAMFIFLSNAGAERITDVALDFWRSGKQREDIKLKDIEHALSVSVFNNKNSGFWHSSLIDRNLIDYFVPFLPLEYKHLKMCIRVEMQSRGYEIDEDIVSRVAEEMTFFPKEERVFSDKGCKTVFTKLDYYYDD
Sequence of Fibroblast growth factor 2 (Homo sapiens) (P09038 whole entry, looked up): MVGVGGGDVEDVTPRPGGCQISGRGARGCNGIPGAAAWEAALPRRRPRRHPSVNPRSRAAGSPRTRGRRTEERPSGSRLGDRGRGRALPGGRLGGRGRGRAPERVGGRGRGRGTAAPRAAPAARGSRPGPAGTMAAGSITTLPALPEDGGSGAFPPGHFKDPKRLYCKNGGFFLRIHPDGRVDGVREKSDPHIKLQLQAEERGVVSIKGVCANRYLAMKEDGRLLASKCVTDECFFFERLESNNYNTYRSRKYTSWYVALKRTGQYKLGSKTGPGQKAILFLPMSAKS
Sequence of Luciferin 4-monooxygenase (Photinus pyralis) (P08659 whole entry, looked up): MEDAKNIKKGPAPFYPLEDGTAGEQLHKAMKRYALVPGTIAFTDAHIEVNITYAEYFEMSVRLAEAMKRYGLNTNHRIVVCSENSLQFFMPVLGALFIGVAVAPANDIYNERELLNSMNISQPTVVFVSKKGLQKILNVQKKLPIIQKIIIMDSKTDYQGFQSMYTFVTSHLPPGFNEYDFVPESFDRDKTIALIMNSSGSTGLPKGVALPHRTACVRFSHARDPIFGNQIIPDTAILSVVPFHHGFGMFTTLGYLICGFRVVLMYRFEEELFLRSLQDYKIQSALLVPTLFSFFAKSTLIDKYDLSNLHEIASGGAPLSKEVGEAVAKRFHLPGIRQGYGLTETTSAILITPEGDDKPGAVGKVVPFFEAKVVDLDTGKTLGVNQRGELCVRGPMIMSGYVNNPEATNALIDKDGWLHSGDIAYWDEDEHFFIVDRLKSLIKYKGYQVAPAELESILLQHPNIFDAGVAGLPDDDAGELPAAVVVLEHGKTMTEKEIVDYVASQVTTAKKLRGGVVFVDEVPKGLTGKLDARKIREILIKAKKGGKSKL
Sequence of Follistatin (Homo sapiens) (P19883 whole entry, looked up): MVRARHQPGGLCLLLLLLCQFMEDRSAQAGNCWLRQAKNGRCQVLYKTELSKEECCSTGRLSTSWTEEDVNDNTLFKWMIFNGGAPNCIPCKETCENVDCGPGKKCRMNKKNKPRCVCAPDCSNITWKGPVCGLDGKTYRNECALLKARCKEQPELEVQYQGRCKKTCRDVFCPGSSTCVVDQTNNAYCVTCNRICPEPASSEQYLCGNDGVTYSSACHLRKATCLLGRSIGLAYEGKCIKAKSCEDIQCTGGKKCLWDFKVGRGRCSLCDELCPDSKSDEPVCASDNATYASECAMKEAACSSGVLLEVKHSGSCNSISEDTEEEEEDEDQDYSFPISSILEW
Sequence of Streptavidin (Streptomyces avidinii) (P22629 whole entry, looked up): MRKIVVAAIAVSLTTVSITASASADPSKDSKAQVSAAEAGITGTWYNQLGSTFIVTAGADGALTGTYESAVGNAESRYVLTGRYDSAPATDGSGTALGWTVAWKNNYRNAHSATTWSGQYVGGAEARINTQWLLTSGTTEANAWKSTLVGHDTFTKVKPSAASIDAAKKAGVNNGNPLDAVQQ

Consider `COC(=O)[C@@]1(CCS(=O)(=O)c2ccccc2)N=C(c2ccc(OCCCO)cc2)O[C@H]1c1ccccc1CN=[N+]=[N-]`, for which the composite z-score came to 2.29 in [1]; 1.19 in assay [2]; 1.46 in assay [3]; 0.755 in [4]; 1.31 in assay [5]; 0.55 in assay [6]. For the same molecule, the composite z-score is 0.279 in assay [8]; 1.01 in assay [9]; 0.351 in assay [11]; 0.415 in [16]; 0.0808 in assay [17]; 0.252 in assay [18]. Moreover, the composite z-score stood at 0.869 in assay [19] and 0.281 in assay [20]. The z-score is -0.229 in assay [7]; -0.282 (inactive) in assay [10]; -2.7 (inactive) in assay [12]; 0.945 (inactive) in assay [13]; 1.38 (inactive) in [14]; -1.43 (inactive) in assay [15].
`CC(C)CNC(=O)[C@@]1(Cc2ccccc2I)c2ccccc2C(=O)N(C2CCCCC2)[C@H]1c1ccc(CO)cc1`: the composite z-score amounted to 1.57 in assay [1]; 1 in [2]; 0.321 in assay [3]; 0.348 in [4]; 0.0932 in [5]; 0.99 in assay [6]. For the same molecule, the composite z-score in assay [8] is -0.104; in assay [9] it was 0.84; in assay [11], 0.705; in [16], -0.346; in assay [17] it was 0.23; in [18], 0.222. Further, the composite z-score came to 0.551 in [19] and 0.187 in [20]. Besides, the z-score in assay [7] is 1.57; in [10] it was 0.258 (inactive); in assay [12], -1.71 (inactive); in assay [13] it was 0.0484 (inactive); in [14], -0.206 (inactive); in assay [15], -0.0769 (inactive).
On to `C=CCN1C(=O)[C@@]2(Cc3ccccc31)N=C(c1ccc(OCCCO)cc1)O[C@H]2c1ccccc1`, for which the composite z-score worked out at 2.49 in assay [1]; 1.19 in assay [2]; 1.02 in [3]; 0.039 in assay [4]; 1.35 in [5]; 0.988 in assay [6]. The composite z-score in assay [8] was 0.368; in [9], 0.495; in assay [11], 0.344; in [16], 0.0866; in assay [17] it was 0.195; in assay [18], 0.698. For the same molecule, the composite z-score in [19] came out at 0.855; in assay [20], 1.14. In addition, the z-score is 1.1 in assay [7]; -2.65 (inactive) in [10]; -3.53 (inactive) in assay [12]; -0.144 (inactive) in assay [13]; 0.47 (inactive) in assay [14]; -1.81 (inactive) in assay [15].
